# The list is not random: actives were taken first. Their share in the collection is about 2.8%.
# HIF-2a inh: blocks HIF-2a reporter activity. 786-0 RCC cells HIF-2a reporter, luciferase luminescence, overnight. 360,000 compounds, 0.72% hits. inhibition, % at 18.8 µM;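 active = inhibition of the luminescence signal of 40% or more relative to plate controls, in a single-dose primary screen at 18.75 µM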
# KKLEB tox: counter-screen for CF NF-kB inhibitors: cytotoxicity. KKLEB CF airway cells viability, ATPlite luminescence, overnight; stronger effect = lower value; cells stimulated with P. aeruginosa culture filtrate. activity change (cytotoxicity), % at 5 µM. 360,000 compounds, 0.36% hits. AID 602141;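 active = corrected activity change at or below -50% at 5 µM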
# Peg3 promoter: Peg3 promoter activity inhibition. HeLa PEG-Prom luciferase reporter, luminescence, overnight. inhibition, % at 20 µM. 360,000 compounds, 1.7% hits. AID 588405;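 active = inhibition of at least 50% at 20 µM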
# Shn3 inh set2: Schnurri-3 reporter inhibition in Clone20 osteoblasts. Clone20 osteoblast Shn3 3'UTR firefly luciferase, 24 h. inhibition, % at 12.5 µM. 360,000 compounds, 0.52% hits. AID 588674;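 active = mean inhibition of at least 75% with every replicate also reaching 75%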
# CF NFkB inh: blocks PAF-induced NF-kB reporter in cystic fibrosis cells; KKLEB NF-kB-GFP reporter, GFP fluorescence overnight; inhibition, % at 5 µM; 360,000 compounds, 0.86% hits;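 active = at least 50% inhibition at 5 µM, scaled per plate between neutral and stimulator controls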;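 note: PAF is a Pseudomonas aeruginosa culture filtrate used as stimulus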
# TRPM1 prom inh: reduces MITF-dependent TRPM1 promoter luciferase signal; inhibition, % at 12.5 µM; SK-MEL-5 TRPM1 promoter luciferase, 24 h; 330,000 compounds, 0.83% hits; AID 488899;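 active = mean inhibition across replicates of 60% or more, whatever share of single replicates reaches that level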
# Hits are given with their value; - = inactive; ? = inconclusive; . = no result given; ! = not confirmed by another sample.
SMILES,HIF-2a inh,KKLEB tox,Peg3 promoter,Shn3 inh set2,CF NFkB inh,TRPM1 prom inh
COC(=O)c1ccccc1NC(=O)CSCC(=O)Nc1ccccc1,-,-69.2,-,-,-,-
N#Cc1c2ccc([N+](=O)[O-])cc2[n+]([O-])n1-c1ccccc1,-,-,100,-,-,90
O=C(Cc1ccccc1)NCC(=O)N/N=C/c1ccc([N+](=O)[O-])s1,-,-,-,-,-,82.7
COc1cc(-c2cc(C(=O)Nc3cc(S(=O)(=O)N4CCOCC4)ccc3O)c3ccccc3n2)cc(OC)c1OC,-,-,-,-,-,-
COc1ccc2c(c1)CC(C(=O)Nc1ccc(Cl)cc1)/C(=N/O)O2 (configuration not stated),-,-,-,-,-,-
COc1ccc2[nH]c3c(c2c1)CCN1C(=O)C(CC(=O)NCCc2ccccn2)C[C@H](C(=O)N2CCCCC2)[C@@]31CCc1ccccc1 (some centres not stated),-,-,-,-,-,-
Cn1cc(C(=O)CCl)c2ccccc21,-,-,50,-,54,83
CC(=O)N(CCN(C(C)=O)c1ccccc1)c1ccccc1,-,-,-,-,-,-
Cc1c(C(C)C)c(=O)n(-c2ccc(S(=O)(=O)NC3CCCCC3)cc2)n1C,-,-,-,88.0,-,-
COc1ccc2nc(C)cc(SCC(=O)N/N=C/c3ccc(O)cc3O)c2c1,-,-,-,87,-,-
Cc1cc([N+](=O)[O-])ccc1-c1ccc(/C=N/NC(=O)c2ccc(Br)o2)o1,-,-,110.5,-,-,-
CCOC(=O)c1cnc2ccc(C(=O)OC)cc2c1Nc1cccc(C(=O)O)c1,-,-,-,-,-,-
CCOC(=O)c1ccc(NC(=O)COc2ccccc2CNCCc2ccccc2)cc1,-,-,98,-,-,-
CCn1cc(CN(C)S(=O)(=O)c2ccc3ccccc3c2)c(C)n1,-,-,-,90,-,-
CC(C)c1ccc2c(c1)CC[C@H]1[C@](C)(CN)CCC[C@]21C,-,-,89.7!,-,-,102.5!
Cc1cn([C@H]2C[C@H](O)[C@@H](/C=C/C(=O)NCc3cccc4ccccc34)O2)c(=O)[nH]c1=O,-,-52,-,-,81,.
COCC(=O)Nc1c(C(=O)Nc2ccccc2OC)oc2ccccc12,-,-,-,-,-,-
O=c1c2cc([N+](=O)[O-])ccc2sn1-c1ccccc1,-,-,-,-,-,.
N#Cc1ccc(Nc2nc(-c3ccc(O)cc3O)cs2)cc1C(F)(F)F,-,-,102.8,-,-,-
O=[N+]([O-])CC(c1ccc(F)cc1)c1c[nH]c2ccccc12 (configuration not stated),-,-,55,-,-,-
Cc1c(C(C)C)c(=O)n(-c2ccc(S(=O)(=O)NCc3ccccc3)cc2)n1C,-,-,-,83.5,-,-
C=CCn1c(=O)/c(=C/c2cc(OC)c(OC)c(OC)c2)s/c1=C(/C#N)c1nc2ccccc2n1C,-,-50,-,-,-,-
COc1ccc(-c2c(-c3cc(OC)cc(OC)c3)n(C)c3ccc(-c4cnc(N)nc4)cc23)cc1,-,-,-,-,-,-
C[C@H](NC(=O)C1CCN(S(=O)(=O)c2ccccc2)CC1)C(=O)NCc1ccc(F)cc1,-,-,-,-,-,-
COc1cccc(CNC(=O)[C@@H]2CCCN2C(=O)[C@H]2CCCCN2C(=O)c2cccc3ccccc23)c1,-,.,.,.,.,.
SMILES,HIF-2a inh,KKLEB tox,Peg3 promoter,Shn3 inh set2,CF NFkB inh,TRPM1 prom inh
Cc1cc(C)cc(NC(=O)/C(C#N)=C/c2cn(CC(=O)NCc3ccco3)c3ccccc23)c1,-,-72,74,-,70,84
O=C1C=C(c2c(O)ccc3ccccc23)c2ccccc2C1=O,84.4,-,106.8,96.1,88.4,?
COc1ccc(NC(=O)C2CCN(S(=O)(=O)c3cccs3)CC2)cc1OC,-,-,-,-,-,-
CSCCC(NC(=O)c1ccco1)C(=O)N(C)CC(=O)Nc1c(Cl)cccc1Cl (configuration not stated),-,-,-,-,-,-
CCOC(=O)c1c(C)[nH]c(C(=O)COC(=O)c2ccco2)c1C,-,-,-,-,-,-
Cc1cccc(NC(=O)[C@@H]2CCCN2S(=O)(=O)c2ccc(Cl)cc2)c1,-,-,-,-,-,-
CCNC(=S)N1CCN(c2nc(-c3ccc(F)cc3)cs2)CC1,-,-,-,-,-,-
CC(C)N=c1scc(-c2cccs2)n1/N=C/c1ccc(O)c(O)c1O,-,-,-,88.4,-,-
Cc1nccc(-c2ccc(-n3cnc4ccccc43)cc2)n1,-,-,-,-,-,-
Oc1c(C(Nc2ccccn2)c2ccccn2)ccc2cccnc12 (configuration not stated),-,-,54,-,-,71
CN=C1SC(CC(=O)Nc2ccc(F)cc2F)C(=O)N1/N=C/c1ccc(OC(F)F)c(OC)c1 (configuration not stated),-,-,-,83,-,-
OC(CNCCC(c1ccccc1)c1ccccc1)COc1ccccc1 (configuration not stated),-,-,60,-,-,-
COc1c(/C=N/NC(=O)c2ccncc2)c(CCN(C)C(C)=O)cc2c1OCO2,-,-,-,-,-,-
CC1(C(=O)NS(=O)(=O)c2ccccc2C(F)(F)F)CCN1C(=O)CCc1ccccc1 (configuration not stated),-,-,-,-,-,.
O=C(N/N=C/c1ccc(O)c2ncccc12)c1cccc(Br)c1,-,-,-,90.9,-,65.1
COc1ccc(N(C(=O)Cn2nnc(-c3ccc(Cl)cc3)n2)C(C(=O)NCC2CCCO2)c2ccc(C)cc2)cc1 (configuration not stated),-,-,-,-,-,-
O=C(c1ccccc1)c1coc2c1C(=O)c1ccccc1C2=O,-,-,-,-,52,-
CCC1(CC)NC(=O)N(CC(=O)OC(C)C(=O)Nc2ccc(NC(C)=O)cc2)C1=O (configuration not stated),-,-,-,-,-,-
O=C(NCc1ccccc1)c1sc(=S)n2c1[nH]c(=O)c1ccccc12,-,-,-,-,51.3,-
CC(C)NC(=O)Nc1ccc2c(c1)C(=O)N([C@H](C)CO)C[C@H](C)[C@@H](CN(C)Cc1ccc(C(F)(F)F)cc1)OCCCC[C@H](C)O2,-,-,-,-,-,.
CC(SC(=S)N1CCOCC1)C(=O)O (configuration not stated),-,-,-,-,-,-
COc1ccc(C(=O)Nc2ccc3[nH]c(-c4cccc(OC)c4)cc(=O)c3c2)cc1,-,-,-,-,50.1,-
CCN(CC(=O)Nc1c(F)cccc1F)C(=O)CC1CCCCC1,-,-,-,-,-,-
CC(C)Oc1ccc(C(=O)Nc2nc3ccccc3[nH]2)cc1,55,-50,-,-,-,80
CCN(CC)CCC(=O)N1C/C(=C/c2ccccc2)C(=O)/C(=C\c2ccccc2)C1,82.7,-,94.2,-,86.0,.
CC(=O)Nc1ccc(C(=O)N2CCCCC2c2cc(C(=O)Nc3cccc4c3CCCC4)no2)cc1 (configuration not stated),-,-,-,-,-,.
CCn1c(/N=C/c2ccccc2NS(=O)(=O)c2ccc(C)cc2)nc2ccccc21,-,-,-,-,61.0,-
O=C(CCN1CCOCC1)c1ccc2c(c1)OCCO2,-,-,-,-,-,-
